Test systems include DU-145 prostate; K-562 leukemia; MALME-3M melanoma; MDA-MB-231 breast; RXF 393 renal; SF-268 CNS; SF-295 CNS; SF-539 CNS; UACC-257 melanoma; M14 melanoma; HCT-15 colon; HT29 colon; SNB-75 CNS; SNB-19 CNS; U251 CNS; PC-3 prostate; SK-MEL-5 melanoma; UACC-62 melanoma; LOX IMVI melanoma; SK-MEL-28 melanoma.
Common to all, as to test: NCI-60 one-dose screen, 48 h (100 = growth as untreated, 0 = no growth, -100 = all killed)
What all share (conditions): 10 µM unless noted

Compounds without any hit were thinned out: in the full panel of roughly 83,000, 20% have a hit.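 The test compound was applied at a single concentration to cells in 96-well plates for 48 hours, and percent growth was recorded.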 Unmarked numbers belong to inactive results. The source made the active and inactive calls. Rule for the calls: active = growth percent below 10; inactive = the rest.

On to `COc1ccc(NC(=O)CSc2nc(C)c(C(C)=O)n2-c2ccc(Cl)cc2)cc1`, for which the growth is 116% in the test with DU-145 prostate; 109% in the test with K-562 leukemia; 96% with MALME-3M melanoma; 59.7% with MDA-MB-231 breast; 94.5% in the test on RXF 393 renal; 102% with SF-268 CNS. Further, the growth with SF-295 CNS is 93.3%; with SF-539 CNS, 96.2%; in the test with UACC-257 melanoma, 101%; in the test on M14 melanoma, 97%; with HCT-15 colon, 78.4%; in the test on HT29 colon, 84.2%. The growth with SNB-75 CNS was 84.7%; with SNB-19 CNS, 90.9%; with U251 CNS, 105%; in the test on PC-3 prostate it was 96.3%; in the test with SK-MEL-5 melanoma it was 93.7%; in the test with UACC-62 melanoma, 70.2%. In addition, the growth in the test on LOX IMVI melanoma was 91%; in the test on SK-MEL-28 melanoma, 91.7%.
`O=C(Nc1ccc(Nc2ccncc2)cc1)c1ccc(C(=O)Nc2ccc(Nc3ccncc3)cc2)cc1`: the growth with DU-145 prostate was 85.8%; in the test on K-562 leukemia, 53.5%; in the test with MALME-3M melanoma, 5.82% (active); with MDA-MB-231 breast, 84.4%; with RXF 393 renal it was 100%; in the test with SF-268 CNS, 75%. For the same molecule, the growth in the test with SF-295 CNS is 91.7%; with SF-539 CNS it was 82.6%; in the test with UACC-257 melanoma it was 24.2%; in the test on M14 melanoma, 44.2%; with HCT-15 colon, 79.7%; in the test on HT29 colon, 32.9%. The growth is 109% with SNB-75 CNS; 77.4% in the test with SNB-19 CNS; 64.2% in the test on U251 CNS; 60.4% with PC-3 prostate; 34.4% in the test with SK-MEL-5 melanoma; 38.3% with UACC-62 melanoma. Further, the growth is 65.5% in the test with LOX IMVI melanoma and 43.4% with SK-MEL-28 melanoma.
Take `O=C(NCCCNc1cc(-c2cn(-c3ccccc3)nc2-c2cccc(O)c2)ccn1)c1ccccc1`: the growth in the test with DU-145 prostate was 49.7%; in the test with K-562 leukemia, -4.2% (active); with MALME-3M melanoma, -5.89% (active); with MDA-MB-231 breast, -6.57% (active); with RXF 393 renal, 24%; in the test with SF-268 CNS, 44.1%. In addition, the growth in the test with SF-295 CNS was 12%; in the test on SF-539 CNS, 27.3%; with UACC-257 melanoma it was -49.2% (active); with M14 melanoma it was 3.42% (active); with HCT-15 colon it was 1.17% (active); with HT29 colon, -2.39% (active). The growth with SNB-75 CNS is 23.1%; in the test with SNB-19 CNS, 65.7%; in the test on U251 CNS it was 27.9%; in the test on PC-3 prostate, 27.2%; in the test with SK-MEL-5 melanoma it was -37.8% (active); in the test with UACC-62 melanoma, 23.6%. In addition, the growth with LOX IMVI melanoma is 17.3%; with SK-MEL-28 melanoma it was 4.17% (active).
As to `COc1ccc2[nH]c(O)c(/C=c3/cc4c(c(-c5ccc(F)c(OC)c5)n3)=Nc3ccccc3-4)c2c1`, the growth in the test with DU-145 prostate is 30.3%; in the test on K-562 leukemia, 0.38% (active); in the test with MALME-3M melanoma, -55.6% (active); with MDA-MB-231 breast, -47.5% (active); in the test on RXF 393 renal, -75.2% (active); with SF-268 CNS, 30.3%. Also, the growth is 104% with SF-295 CNS; 64.3% in the test with SF-539 CNS; 103% with UACC-257 melanoma; -8.58% (active) in the test with M14 melanoma; -24% (active) in the test with HCT-15 colon; -78.5% (active) in the test with HT29 colon. Besides, the growth in the test on SNB-75 CNS was 92.1%; in the test with SNB-19 CNS, 47.6%; in the test with U251 CNS, -70.1% (active); in the test on PC-3 prostate it was 68.7%; in the test with SK-MEL-5 melanoma, 57.2%; with UACC-62 melanoma, 79.8%. The growth in the test with LOX IMVI melanoma was -17.2% (active); in the test with SK-MEL-28 melanoma, -51.2% (active).
For `S=C(c1ccc2c(c1)OCO2)N1CCN(c2ccccc2Cl)CC1`, the growth was 105% with DU-145 prostate; 108% in the test with K-562 leukemia; 72% in the test with MALME-3M melanoma; 98.7% with MDA-MB-231 breast; 109% in the test with RXF 393 renal; 94% in the test on SF-268 CNS. In addition, the growth with SF-295 CNS was 118%; with SF-539 CNS it was 102%; in the test on UACC-257 melanoma, 96.2%; with M14 melanoma, 99.3%; in the test with HCT-15 colon, 96.2%; with HT29 colon, 93.6%. Further, the growth in the test with SNB-75 CNS was 100%; with SNB-19 CNS, 99.4%; in the test with U251 CNS it was 95.2%; in the test on PC-3 prostate, 84.7%; with SK-MEL-5 melanoma, 89.6%; in the test on UACC-62 melanoma it was 89.5%. For the same molecule, the growth with LOX IMVI melanoma was 111%; in the test with SK-MEL-28 melanoma, 103%.
As for `Cc1ccc(Cl)cc1NC(=O)c1cc2ccccc2cc1O`, the growth with DU-145 prostate is 7.76% (active); in the test on K-562 leukemia it was -33.7% (active); with MALME-3M melanoma it was -32.6% (active); in the test on MDA-MB-231 breast, -56.8% (active); with RXF 393 renal, -15.6% (active); in the test on SF-268 CNS it was 9.58% (active). Also, the growth was -9.44% (active) in the test with SF-295 CNS; -0.708% (active) in the test with SF-539 CNS; -7.13% (active) with UACC-257 melanoma; 2.88% (active) in the test on M14 melanoma; 8.41% (active) in the test with HCT-15 colon; 7.43% (active) in the test on HT29 colon. In addition, the growth with SNB-75 CNS is -14.3% (active); in the test with SNB-19 CNS it was 22.8%; with U251 CNS, 2.92% (active); in the test with PC-3 prostate it was -12.6% (active); in the test with SK-MEL-5 melanoma, -74.4% (active); in the test on UACC-62 melanoma it was -11.5% (active). For the same molecule, the growth with LOX IMVI melanoma was 3.41% (active); in the test on SK-MEL-28 melanoma, 9.98% (active).
Turning to `N#Cc1c(-c2cccc(Cl)c2)cc(-c2cccc(F)c2)[nH]c1=O`, the growth was 98.6% in the test with DU-145 prostate; 85.5% in the test on K-562 leukemia; 99.9% in the test on MALME-3M melanoma; 89.9% with MDA-MB-231 breast; 88.7% with RXF 393 renal; 95.6% in the test on SF-268 CNS. In addition, the growth with SF-295 CNS was 91.2%; with SF-539 CNS it was 94.3%; with UACC-257 melanoma it was 102%; in the test with M14 melanoma, 101%; with HCT-15 colon it was 90.2%; with HT29 colon, 107%. For the same molecule, the growth is 85.8% in the test with SNB-75 CNS; 91.1% with SNB-19 CNS; 86.7% in the test with U251 CNS; 85.3% in the test on PC-3 prostate; 89.4% in the test with SK-MEL-5 melanoma; 76.8% with UACC-62 melanoma. Besides, the growth in the test on LOX IMVI melanoma is 89.6%; with SK-MEL-28 melanoma, 97.9%.

Source of the values: PubChem BioAssay (NCI).
